Conditions in all cases: mRNA level, 48 h; actives raise or lower the signal
Read-out in assay [1]: DNA damage-inducible transcript 3 (DDIT3), DDIT3 (gene 1649)
As to the kind of experiment: LTEA_HepaRG_DDIT3: Life Technologies and Expression Analysis (LTEA) Assay for DNA damage-inducible transcript 3 (DDIT3) using HepaRG (AID 2283488). The method, boiled down: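 qRT-PCR readout (Fluidigm TaqMan), housekeeping-normalized to ACTB, GAPDH, POLR2A. HepaRG cells, 48 h exposure, 8-point half-log series from 100 uM in 0.5% DMSO, duplicates. Gain or loss of signal fitted against DMSO baseline.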

Read-out in assay [2]: Pro-epidermal growth factor (Homo sapiens) (UniProt P01133)
Kind of assay: LTEA_HepaRG_EGF: Life Technologies and Expression Analysis (LTEA) Assay for Epidermal growth factor (EGF) using HepaRG (AID 2283489). The essentials:
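HepaRG cells (~100,000/well, 48 h pre-culture) exposed in duplicate for 48 h in serum-free induction medium to 8 half-log concentrations up to 100 uM in 0.5% DMSO. EGF mRNA by qRT-PCR, normalized to ACTB/GAPDH/POLR2A; bidirectional fit versus DMSO.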

Read-out in assay [3]: Early growth response protein 1 (EGR1) transcription factor, EGR1 (gene 1958)
As to the kind of experiment: LTEA_HepaRG_EGR1: Life Technologies and Expression Analysis (LTEA) Assay for Early growth response protein 1 (EGR1) transcription factor using HepaRG (AID 2283490). The essentials: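 EGR1 transcript levels quantified by qRT-PCR (Fluidigm arrays) against three housekeeping genes after 48 h chemical exposure of HepaRG cells. Eight-point half-log series topping at 100 uM, 0.5% DMSO vehicle, analyzed for gain or loss.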

Read-out in assay [4]: Ezrin (EZR), EZR (gene 7430)
As to the kind of experiment: LTEA_HepaRG_EZR: Life Technologies and Expression Analysis (LTEA) Assay for Ezrin (EZR) using HepaRG (AID 2283491). The method, boiled down:
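Gain or loss of EZR mRNA is scored relative to 0.5% DMSO in human HepaRG cultures treated 48 h with test chemicals in duplicate, eight half-log concentrations from 100 uM.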

Read-out in assay [5]: Cytochrome P450 3A7 (Homo sapiens) (UniProt P24462)
Kind of assay: LTEA_HepaRG_CYP3A7: Life Technologies and Expression Analysis (LTEA) Assay for CYP3A7 using HepaRG (AID 2283492). The essentials: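 Differentiated HepaRG cells in serum-free induction medium exposed 48 h in duplicate to 8-point half-log series from 100 uM top in 0.5% DMSO. CYP3A7 mRNA by qRT-PCR, normalized to ACTB/GAPDH/POLR2A, bidirectional fit versus DMSO.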

Read-out in the next assay: CYP3A5 (gene 1577)
Kind of assay: LTEA_HepaRG_CYP3A5: Life Technologies and Expression Analysis (LTEA) Assay for CYP3A5 using HepaRG (AID 2283493). The essentials: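 qRT-PCR read-out: CYP3A5 transcript in HepaRG lysates, housekeeping-normalized (ACTB/GAPDH/POLR2A), fitted bidirectionally against 0.5% DMSO baseline. Exposure 48 h, eight half-log concentrations up to 100 uM, duplicates.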

Read-out in assay [6]: Fatty Acid-Binding Protein 1 (FABP1), FABP1 (gene 2168)
Kind of assay: LTEA_HepaRG_FABP1: Life Technologies and Expression Analysis (LTEA) Assay for Fatty Acid-Binding Protein 1 (FABP1) using HepaRG (AID 2283494). The essentials: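 FABP1 expression by TaqMan qRT-PCR, normalised to three housekeeping genes, in HepaRG cells after 48 h chemical treatment. Eight-point half-log series topping at 100 uM in 0.5% DMSO, duplicates; gain or loss fitted relative to vehicle.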

Read-out in assay [7]: Cytochrome P450 4A22 (Homo sapiens) (UniProt Q5TCH4)
Kind of assay: LTEA_HepaRG_CYP4A22: Life Technologies and Expression Analysis (LTEA) Assay for Cytochrome P450 4A22 (CYP4A22) using HepaRG (AID 2283495). The method, boiled down:
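Differentiated HepaRG cells in serum-free induction medium exposed 48 h in duplicate to eight half-log concentrations up to 100 uM in 0.5% DMSO. CYP4A22 mRNA quantified by TaqMan qRT-PCR, normalized to ACTB, GAPDH and POLR2A; bidirectional fit versus DMSO.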

Read-out in assay [8]: Glutathione S-Transferase (GSTA2), GSTA2 (gene 2939)
Kind of assay: LTEA_HepaRG_GSTA2: Life Technologies and Expression Analysis (LTEA) Assay for Glutathione S-Transferase (GSTA2) using HepaRG (AID 2283497). The method, boiled down:
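GSTA2 transcript levels came from Fluidigm TaqMan qRT-PCR normalized to three housekeeping genes, fitted in both directions against DMSO. HepaRG cultures received chemicals for 48 h in serum-free induction medium (0.5% DMSO), 8 half-log concentrations up to 100 uM, duplicate.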

Read-out in assay [9]: Glutamate-cysteine ligase catalytic (GCLC), GCLC (gene 2729)
Kind of assay: LTEA_HepaRG_GCLC: Life Technologies and Expression Analysis (LTEA) Assay for Glutamate-cysteine ligase catalytic (GCLC) using HepaRG (AID 2283498). The method, boiled down: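 Expression by TaqMan qRT-PCR, normalized to three housekeeping genes (ACTB, GAPDH, POLR2A), with up- or down-regulation fitted against DMSO. HepaRG cells dosed in duplicate for 48 h with 8 half-log concentrations up to 100 uM, vehicle 0.5% DMSO.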

Read-out in assay [10]: growth arrest and DNA damage 45 (GADD45G), GADD45G (gene 10912)
As to the kind of experiment: LTEA_HepaRG_GADD45G: Life Technologies and Expression Analysis (LTEA) Assay for growth arrest and DNA damage 45 (GADD45G) using HepaRG (AID 2283499). The essentials: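 Differentiated human HepaRG cells, 48 h post-plating, exposed 48 h in serum-free induction medium to 8 half-log concentrations (top 100 uM, 0.5% DMSO) in duplicate. GADD45G mRNA measured by Fluidigm TaqMan qRT-PCR, normalized to ACTB, GAPDH, POLR2A; bidirectional fit versus DMSO.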

Read-out in assay [11]: 3-Hydroxy-3-Methylglutaryl-CoA Synthase 2 (HMGCS2), HMGCS2 (gene 3158)
Kind of assay: LTEA_HepaRG_HMGCS2: Life Technologies and Expression Analysis (LTEA) Assay for 3-Hydroxy-3-Methylglutaryl-CoA Synthase 2 (HMGCS2) using HepaRG (AID 2283504). The method, boiled down: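 Human HepaRG cells in serum-free induction medium were exposed in duplicate for 48 h to 8-point half-log series from 100 uM top in 0.5% DMSO. HMGCS2 mRNA measured by TaqMan qRT-PCR, normalised to ACTB, GAPDH, POLR2A; bidirectional fit versus DMSO.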

Read-out in a further assay: HGF (gene 3082)
As to the kind of experiment: LTEA_HepaRG_HGF: Life Technologies and Expression Analysis (LTEA) Assay for Hepatocyte Growth Facto (HGF) using HepaRG (AID 2283505). The method, boiled down: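 Differentiated HepaRG cells in serum-free induction medium exposed 48 h in duplicate, 8 half-log concentrations from 100 uM in 0.5% DMSO. HGF mRNA by qRT-PCR, normalised to ACTB, GAPDH, POLR2A; bidirectional fitting.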

Read-out in assay [12]: Intercellular Adhesion Molecule 1 (ICAM1), ICAM1 (gene 3383)
As to the kind of experiment: LTEA_HepaRG_ICAM1: Life Technologies and Expression Analysis (LTEA) Assay for Intercellular Adhesion Molecule 1 (ICAM1) using HepaRG (AID 2283507). The essentials: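 Differentiated human HepaRG cells in serum-free induction medium exposed 48 h in duplicate to 8 half-log concentrations (top 100 uM, 0.5% DMSO). ICAM1 mRNA quantified by TaqMan qRT-PCR, normalized to ACTB, GAPDH and POLR2A; bidirectional fitting versus DMSO.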

Read-out in assay [13]: Cytochrome P450 7A1 (Homo sapiens) (UniProt P22680)
Kind of assay: LTEA_HepaRG_CYP7A1: Life Technologies and Expression Analysis (LTEA) Assay for Cytochrome P450 7A1 (CYP7A1) using HepaRG (AID 2283496). The method, boiled down:
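Using 0.5% DMSO as vehicle and baseline, chemicals were tested in duplicate over an 8-point range from 100 uM on HepaRG cells for 48 h; qRT-PCR signals were normalised to ACTB, GAPDH and POLR2A.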

Read-out in assay [14]: Glutamate-cysteine ligase regulatory (GCLM), GCLM (gene 2730)
As to the kind of experiment: LTEA_HepaRG_GCLM: Life Technologies and Expression Analysis (LTEA) Assay for Glutamate-cysteine ligase regulatory (GCLM) using HepaRG (AID 2283500). The essentials: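 HepaRG, 48 h dosing, 100 uM top, half-log x8, 0.5% DMSO vehicle. Readout: GCLM mRNA by TaqMan qRT-PCR, housekeeping-normalized (ACTB/GAPDH/POLR2A). Curves fit bidirectionally vs DMSO baseline.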

Read-out in assay [15]: Heat shock 70 kDa protein 1 (HSPA1A), gene 3303
As to the kind of experiment: LTEA_HepaRG_HSPA1A: Life Technologies and Expression Analysis (LTEA) Assay for Heat shock 70 kDa protein 1 (HSPA1A) using HepaRG (AID 2283502). The method, boiled down: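 HepaRG, 48 h exposure, 8-pt half-log CRC from 100 uM in 0.5% DMSO, duplicates. Readout: TaqMan qRT-PCR of HSPA1A mRNA, housekeeping-normalized (ACTB/GAPDH/POLR2A). Bidirectional fit vs 0.5% DMSO baseline.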

Read-out in assay [16]: Hypoxia-inducible factor 1-alpha (Homo sapiens) (UniProt Q16665)
Kind of assay: LTEA_HepaRG_HIF1A: Life Technologies and Expression Analysis (LTEA) Assay for Hypoxia-inducible factor 1 (HIF1A) Trancription factor using HepaRG (AID 2283503). The essentials: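 Gain- or loss-of-signal HIF1A mRNA changes are fitted against a DMSO baseline. HepaRG cultures receive eight concentrations, highest 100 uM, for 48 h in serum-free induction medium with 0.5% DMSO.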

Where a structure was tested more than once in an assay, its records may differ in their call. Active and inactive are the calls of the source. Rule for the calls: active = hit-call score of the fitted dose curve at least 0.9, where 1 is the maximum; inactive = score below 0.9.

Sequence of Hypoxia-inducible factor 1-alpha (Homo sapiens) (Q16665 whole entry, looked up): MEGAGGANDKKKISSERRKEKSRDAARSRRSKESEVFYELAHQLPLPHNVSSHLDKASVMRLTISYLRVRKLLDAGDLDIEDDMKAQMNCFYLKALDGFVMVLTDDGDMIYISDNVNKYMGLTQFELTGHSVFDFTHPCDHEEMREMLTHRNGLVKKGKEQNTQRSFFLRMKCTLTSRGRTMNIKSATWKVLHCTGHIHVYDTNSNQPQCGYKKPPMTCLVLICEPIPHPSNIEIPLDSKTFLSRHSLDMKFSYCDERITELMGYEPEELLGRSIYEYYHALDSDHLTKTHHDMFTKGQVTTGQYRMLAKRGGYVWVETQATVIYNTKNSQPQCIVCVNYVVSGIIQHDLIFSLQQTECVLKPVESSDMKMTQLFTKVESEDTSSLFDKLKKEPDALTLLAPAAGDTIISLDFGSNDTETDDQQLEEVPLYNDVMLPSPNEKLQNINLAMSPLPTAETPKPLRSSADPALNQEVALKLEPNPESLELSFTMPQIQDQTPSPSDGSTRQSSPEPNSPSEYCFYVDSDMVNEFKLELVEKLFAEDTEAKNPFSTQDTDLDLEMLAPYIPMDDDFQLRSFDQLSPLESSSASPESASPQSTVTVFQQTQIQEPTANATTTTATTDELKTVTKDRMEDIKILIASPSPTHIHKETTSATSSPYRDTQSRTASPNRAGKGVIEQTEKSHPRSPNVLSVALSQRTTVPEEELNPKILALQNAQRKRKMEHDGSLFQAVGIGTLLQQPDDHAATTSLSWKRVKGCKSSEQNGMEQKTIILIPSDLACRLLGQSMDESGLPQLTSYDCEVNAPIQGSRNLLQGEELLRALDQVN
Sequence of Cytochrome P450 3A7 (Homo sapiens) (P24462 whole entry, looked up): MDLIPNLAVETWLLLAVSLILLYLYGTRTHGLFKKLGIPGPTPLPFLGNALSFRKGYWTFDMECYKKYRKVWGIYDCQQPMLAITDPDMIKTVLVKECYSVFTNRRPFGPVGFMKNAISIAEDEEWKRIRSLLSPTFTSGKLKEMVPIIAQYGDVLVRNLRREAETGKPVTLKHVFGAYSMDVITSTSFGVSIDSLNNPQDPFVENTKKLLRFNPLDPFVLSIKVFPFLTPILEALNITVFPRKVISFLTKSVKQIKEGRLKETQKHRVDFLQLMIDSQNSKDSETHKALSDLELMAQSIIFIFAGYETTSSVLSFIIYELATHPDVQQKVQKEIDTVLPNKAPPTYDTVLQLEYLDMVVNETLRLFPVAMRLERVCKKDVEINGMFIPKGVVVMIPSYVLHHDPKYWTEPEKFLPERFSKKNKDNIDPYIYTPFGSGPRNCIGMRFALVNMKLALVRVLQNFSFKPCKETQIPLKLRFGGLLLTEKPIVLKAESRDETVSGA

By AC50 is commonly meant the midpoint of the concentration-response curve, whichever way the signal moves. `CN(C)[C@@H]1C(=O)C(C(N)=O)=C(O)[C@@]2(O)C(=O)C3=C(O)c4c(O)cccc4[C@@](C)(O)[C@H]3[C@H](O)[C@@H]12`: the molecule was classed as inactive (in assay [1]; in assay [2]; in assay [3]; in [4]; in assay [5]; with CYP3A5 (gene 1577)). The outcome in assay [6], in assay [7], in assay [8], in assay [9], in [10] and in assay [11] was inactive. Besides, the molecule was classed as inactive (in the assay with HGF (gene 3082); in assay [12]). For the same molecule, in [7], the AC50 is 50 µM (active).

Consider `CCc1cnc(C2=NC(C)(C(C)C)C(=O)N2)c(C(=O)O)c1` (stereo unspecified), for which the outcome (in assay [1]; in assay [2]; in assay [3]; in assay [4]; with CYP3A5 (gene 1577); in assay [6]) was inactive. The molecule was called inactive in [7], in assay [13], in assay [8], in [9], in assay [10] and in assay [14]. For the same molecule, the call (in [15]; in assay [16]; in [11]; in the assay with HGF (gene 3082); in [12]) was inactive.

`CCOP(=S)(Oc1cnc(C(C)(C)C)nc1)OC(C)C` (stereo unspecified): the molecule was classed as inactive (in assay [1]; in assay [2]; in assay [3]; in [4]; in the assay with CYP3A5 (gene 1577); in [7]). Moreover, the call in [8], in assay [9], in [10], in [14], in assay [15] and in assay [16] was inactive. The call (with HGF (gene 3082); in assay [12]) was inactive. The AC50 in assay [6] is 2.01 µM (active); in [13], 4.63 µM (active); in assay [11] it was 14 µM (active).

Turning to `CCOC(=O)CC(SP(=O)(OC)OC)C(=O)OCC` (stereo unspecified), the outcome (in assay [1]; in assay [2]; in [3]; in [4]; in assay [5]; with CYP3A5 (gene 1577)) was inactive. Further, the result in [6], in assay [7], in assay [8], in assay [9], in assay [10] and in [14] was inactive. Further, the result (in assay [16]; in assay [11]; in the assay with HGF (gene 3082); in assay [12]) was inactive. In assay [13], the AC50 was 50 µM (active).

The values are drawn from PubChem BioAssay (EPA / NIEHS).
